Molecules are shown by their SMILES. The campaign covered roughly 350,000 compounds. About 7,000 (2%) were called active. Rule as the data show it: active = activation above about 40%; inconclusive = no clear call, values can overlap the other calls; inactive = below that. The sample as a whole holds a higher share of actives than the screen did.

This test is described as follows: Bmi1 luciferase reporter increase in mESCs, primary screen, esBAF inhibitor project, mouse ES cells, Bmi1 luciferase knock-in, single point (AID 602393).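 Also: 0% = median of the plate's neutral control wells and 100% = double that signal; a rise in the Bmi1 reporter signal indicates esBAF inhibition.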 The following applies: 24 h, at 12.5 µM, active compounds read high, 100% = twice the neutral-well signal. (In a reporter assay the amount or activity of a reporter protein is the signal.)
Take `CCOc1cccc(C(=O)Nc2nnc(-c3cccs3)s2)c1`: the reporter increase is 50% (active).
Then `C[C@H](CO)N1C[C@H](C)[C@@H](CN(C)Cc2ccc(Oc3ccccc3)cc2)OCc2cn(nn2)CCCC1=O`, with 0.422% (inactive); and `CN(c1cccc(NC(=O)c2ccc(CN3CCc4ccccc4C3)cc2)c1)S(C)(=O)=O`, with -0.323% (inactive).
The figure for `Cc1ccc(S(=O)(=O)Nc2ccc3c(c2)C(=O)N([C@H](C)CO)C[C@@H](C)[C@H](CN(C)S(=O)(=O)c2cccs2)OCCCC[C@@H](C)O3)cc1` is 5.34% (inactive); for `CO[C@H]1CN(C)C(=O)c2ccc(NC(=O)Nc3ccc4c(c3)OCO4)cc2OC[C@H](C)NC[C@H]1C` it is 37% (inactive).
Then `O=C(CCNC(=O)c1ccccc1)Nc1nc2ccccc2s1`, with 59.5% (active).
With `Cn1cnc(CCNC(=O)C[C@@H]2CC[C@@H]3[C@H](COC[C@@H](O)CN3C(=O)Nc3ccccc3)O2)c1`, the reporter increase is -3.44% (inactive).
The figure for `CC(C)NC(=O)N(C)C[C@H]1OCCCC[C@@H](C)Oc2ccc(NS(C)(=O)=O)cc2C(=O)N([C@H](C)CO)C[C@H]1C` is -1.04% (inactive); for `CC(C)(c1ccccc1)c1ccc(OCCN2CCCC2)cc1` it is -18.8% (inactive).
The figure for `CC1(C)CC(CC(=O)O)C(=O)O1` (configuration not stated) is 3.84% (inactive); for `COc1ccc(/C=C2/CCCc3ccccc3C2=O)cc1` it is 23.6% (inactive); for `Cc1nonc1C(=O)N/N=C/c1ccc(O)cc1` it is 50.7% (active).
Then `O=C(NCc1ccccc1)c1onc(CSc2nc3ccccc3[nH]2)c1C(=O)NCc1ccccc1`, with -3.03% (inactive).
Consider `O=C(C[C@@H]1C=C[C@@H](NC(=O)c2ccc3c(c2)OCO3)[C@H](CO)O1)NC1Cc2ccccc2C1`, for which the reporter increase is 4.12% (inactive).
The figure for `C[C@@H]1CN([C@H](C)CO)C(=O)c2cc(-c3ccncc3)cnc2O[C@@H]1CN(C)C(=O)Cc1cccnc1` is -2.67% (inactive).
Then `CCOC(=O)C1(Cc2ccccc2C)CCCN(C(=O)c2ccc(COC)o2)C1` (configuration not stated), with 52.7% (active); and `CCC(=O)Nc1ccc2c(c1)OC[C@H](C)N(Cc1ccccc1F)C[C@H](C)[C@@H](OC)CN(C)C2=O`, with 0.435% (inactive).
The figure for `COc1ccc(S(=O)(=O)Nc2ccc3c(c2)C(=O)N([C@@H](C)CO)C[C@H](C)[C@@H](CN(C)C(=O)c2ccccc2)OCCCC[C@H](C)O3)cc1` is -1.88% (inactive); for `COCC(=O)N1C[C@H](C)[C@@H](OC)CN(C)C(=O)c2cc(NC(=O)c3ccc(OC)cc3)ccc2OC[C@H]1C` it is -1.57% (inactive); for `C/C=C/c1ccc([C@@H]2[C@H](CO)N(C(C)=O)[C@H]2CN(CC)C(=O)CN(C)C)cc1` it is -4.39% (inactive).
For `CC(=O)Nc1cccc(-c2csc(Nc3cccc(C)n3)n2)c1`, the reporter increase is 51.5% (active).
Then `CCC(=O)N1[C@H](C(=O)NCc2ccc(F)cc2)[C@@H](CO)[C@@H]2Cn3c(ccc(C4=CCCCC4)c3=O)[C@@H]21`, with -5.62% (inactive); and `C/C(CC1CC(C)(C)OC1=O)=N/Nc1nc(-c2ccccc2)cs1` (configuration not stated), with 46.1% (active); and `Cc1ccc(C)c(S(=O)(=O)N2CCCOC2CNC(=O)C(=O)NC2CCCCC2)c1` (configuration not stated), with 51.3% (active).
Then `O=C(Nc1ccc(Sc2ccc(Br)cc2)cc1)c1ccco1`, with 30.7% (inactive).
`COc1cccc(NC(=O)CSc2nnc(Cc3ccc(OC)c(OC)c3)o2)c1`: the reporter increase was -6.14% (inactive).
Then `CCc1c(C)sc(NC(=O)c2ccc(Br)o2)c1C(=O)OC`, with 0.318% (inactive); and `COc1ccccc1S(=O)(=O)N[C@@H]1CC[C@@H](CCn2cc(C3CCCCC3)nn2)O[C@H]1CO`, with 4.02% (inactive); and `CC(=O)Nc1cccc(-c2cc(NC(C)=O)c3ncc(-c4ccccc4)n3c2)c1`, with -27.3% (inactive).
Then `COCC(=O)N1C[C@H]2[C@@H](c3ccccc31)[C@@H](CO)N2Cc1ccccc1`, with -3.85% (inactive).
Then `COc1cccc(C(=O)Nc2nc3ccc(S(C)(=O)=O)cc3s2)c1`, with 50.7% (active); and `Cc1ccc(NC(=O)c2ccc(Cl)nc2)cc1S(=O)(=O)N1CCOCC1`, with 0.751% (inactive).
For the compound `CC(C)n1c(COc2ccccc2)nc2ccccc21`, the reporter increase is -1.17% (inactive).
The figure for `Cc1cc(C)c(C)c(S(=O)(=O)N2CCN(C(=O)c3ccc4c(=O)n5c(nc4c3)CCC5)CC2)c1C` is -1.07% (inactive); for `O=C(COC(=O)Cc1ccc(Cl)cc1Cl)NCc1ccco1` it is -12.6% (inactive).
Then `CC(C)(C)C1CCc2c(sc3nc(SCC(N)=O)nc(N)c23)C1` (configuration not stated), with -0.656% (inactive); and `COc1cccc(/C=C/C(=O)Nc2ccc3c(c2)OCCO3)c1`, with 52.9% (active); and `Cc1nc(-c2ccccc2)sc1-c1nc(-c2ccccc2)ncc1S(=O)(=O)c1ccccc1`, with -0.228% (inactive).
In the case of `CCCNC(=O)C[C@@H]1CC[C@H]2[C@H](COc3ccc(NS(=O)(=O)c4ccccc4C)cc3C(=O)N2C)O1`, the reporter increase was 0.502% (inactive).
As to `COc1ccccc1/C=C/C(=O)NC(=S)N1CCOCC1`, the reporter increase was 44.4% (active).
The figure for `C[C@@H]1CN([C@@H](C)CO)C(=O)c2cc(NS(=O)(=O)c3ccccc3)ccc2O[C@@H](C)CCCCO[C@H]1CN(C)S(=O)(=O)c1cccs1` is -5.79% (inactive); for `CCC(=O)Nc1ccc2c(c1)OC[C@@H](C)N(Cc1ccccn1)C[C@H](C)[C@@H](OC)CN(C)C2=O` it is -3.64% (inactive); for `CC(=O)Nc1ccc(NC(=O)CN2CCCC(C)C2)c(Cl)c1` (configuration not stated) it is 49.7% (active).
The figure for `Cc1cc(-n2nc(C)cc2C)n2ncc(-c3ccccc3)c2n1` is 28.6% (inactive); for `Cc1ccc(S(=O)(=O)Nc2ccc3c(c2)C(=O)N([C@@H](C)CO)C[C@H](C)[C@@H](CN(C)C(=O)Cc2ccccc2)OCCCC[C@H](C)O3)cc1` it is 0.836% (inactive).
The figure for `C[C@@H]1CCCCO[C@H](CN(C)C(=O)Cc2ccccc2)[C@@H](C)CN([C@@H](C)CO)C(=O)c2cc(NC(=O)c3ccccc3)ccc2O1` is -0.116% (inactive); for `Cc1nc(-c2ccccc2)sc1-c1nnc(C2CC2)o1` it is 76.8% (active).
As for `O=C(C[C@@H]1C[C@@H]2c3cc(NC(=O)C4CCOCC4)ccc3O[C@@H]2[C@H](CO)O1)NCc1ccncc1`, the reporter increase is -0.887% (inactive).
Then `CC(C)Nc1nnc(SCC(=O)/C=C2\N(C)c3ccccc3C2(C)C)s1`, with -0.0975% (inactive); and `COCC(=O)Nc1ccc2c(c1)C(=O)N(C)C[C@H](OC)[C@@H](C)CN(C(=O)c1cnccn1)[C@H](C)CO2`, with -3.88% (inactive); and `Cc1noc(C)c1NC(=O)N[C@@H]1C=C[C@@H](CC(=O)Nc2ccccc2)O[C@H]1CO`, with 1.58% (inactive).
On to `c1ccc(CCc2ccccn2)cc1`, for which the reporter increase is 16.6% (inactive).
As for `COc1ccc(NC(=O)N(C)C[C@H]2OCCCC[C@H](C)Oc3ccc(NS(C)(=O)=O)cc3C(=O)N([C@H](C)CO)C[C@@H]2C)cc1`, the reporter increase is 3.29% (inactive).
The figure for `CC(=O)Nc1ccc2c(c1)C(=O)N(C)[C@H]1CC[C@@H](CC(=O)NCC3CC3)O[C@H]1CO2` is 9.13% (inactive); for `COc1ccccc1-c1sc2ccccc2c1-c1ccc(C(C)=O)cc1` it is 34.4% (inactive).
Then `O=C(C1CCCC1)N1[C@H](CO)[C@H]2c3ccccc3N(S(=O)(=O)c3ccccc3)C[C@H]21`, with -4.06% (inactive); and `C[C@H](O)C#Cc1cnc2c(c1)C(=O)N([C@@H](C)CO)C[C@@H](C)[C@@H](CN(C)C(=O)Cc1ccccn1)O2`, with -2.01% (inactive); and `C[C@@H]1CCCCO[C@H](CN(C)S(C)(=O)=O)[C@@H](C)CN([C@H](C)CO)C(=O)c2cc(NC(=O)Nc3ccc4c(c3)OCO4)ccc2O1`, with 6.3% (inactive).
Then `Cc1ccc(-n2ncc3c(Nc4cccc(C(=O)O)c4)ncnc32)cc1`, with 57.1% (active); and `CO[C@@H]1CN(C)C(=O)c2cc(NC(=O)C3CCC3)ccc2OC[C@H](C)N(Cc2ccccn2)C[C@H]1C`, with 1.86% (inactive); and `O=C(CNC(=O)c1ccc2ccccc2c1)Nc1ncccc1O`, with 51.4% (active).
Take `Cc1noc(C)c1S(=O)(=O)Nc1ccc2c(c1)CC(=O)N([C@@H](C)CO)C[C@@H](C)[C@H](CN(C)S(=O)(=O)c1cccs1)O2`: the reporter increase was -4.75% (inactive).
Then `Cc1cccc(C(=O)Nc2ccc(C(=O)N/N=C/c3cccc(C)n3)cc2)c1`, with 14.2% (inactive); and `COc1cc2[nH]c(O)c(C=O)c2cc1OC`, with 3.41% (inactive).
On to `CCn1nnc(NC(=O)c2c(OC)cccc2OC)n1`, for which the reporter increase was 1.33% (inactive).
The figure for `CCOC(=O)c1ccccc1CN1C(=O)c2ccccc2S1(=O)=O` is 0.163% (inactive).
For `CN1C(=O)c2cc(NC(=O)c3ccccc3)ccc2OC[C@@H]2O[C@@H](CC(=O)NC3CCCC3)CC[C@H]21`, the reporter increase was -4.47% (inactive).
As to `Cc1ccc(S(=O)(=O)N[C@@H]2CC[C@@H](CCn3cc(C(C)C)nn3)O[C@H]2CO)cc1`, the reporter increase was -3.18% (inactive).
Then `O=C(c1ccncc1)N1C[C@H]2[C@@H](c3ccccc31)[C@H](CO)N2Cc1ccc(F)cc1`, with -3.53% (inactive); and `COc1ccc(S(=O)(=O)N[C@@H]2CC[C@@H](CC(=O)NCCc3ccccc3)O[C@@H]2CO)cc1`, with 3.19% (inactive); and `COCC#Cc1ccc2c(c1)O[C@H](CN(C)C(=O)C1CCOCC1)[C@@H](C)CN([C@@H](C)CO)S2(=O)=O`, with 5.12% (inactive).
The figure for `Cc1noc(C)c1COC(=O)c1cc2ccccc2cc1O` is -1.05% (inactive).
On to `Cc1ccc2nc(N3CCN(C(=O)c4ccco4)CC3)sc2c1`, for which the reporter increase was 54.6% (active).
Then `COc1ccc(C=C(C#N)C#N)c(CSc2ccccn2)c1`, with -8.92% (inactive); and `Cc1ccc(S(=O)(=O)NCC(=O)Nc2ccc3c(c2)OCCO3)cc1`, with -6.84% (inactive).
The figure for `CCOC(=O)C1(Cc2cccc(OC)c2)CCN(C(C)CC(C)(C)O)CC1` (configuration not stated) is -4.88% (inactive).
Then `C[C@H](CO)N1C[C@H](C)[C@H](CN(C)Cc2ccccn2)Oc2ncc(C#CCc3ccccc3)cc2C1=O`, with -3.58% (inactive); and `CCNC(=O)C[C@@H]1CC[C@@H]2[C@@H](COc3ccc(NC(=O)c4cccc(C(F)(F)F)c4)cc3C(=O)N2C)O1`, with 3.63% (inactive); and `Cc1ccc(C)c(N2CCN(C(=O)CCc3nc(-c4cccc(C(F)(F)F)c4)no3)CC2)c1`, with 61.9% (active).
Regarding `Cc1ccc(-c2csc(NC(=O)Cc3cccs3)n2)cc1C`, the reporter increase is 48.9% (active).
Then `COc1ccc(C2=NN(C(=O)c3ccccc3C(=O)O)C(c3ccccc3O)C2)cc1` (configuration not stated), with 74.8% (active); and `O=C(NCC[C@@H]1CC[C@@H](NC(=O)Nc2cc(F)ccc2F)[C@H](CO)O1)Nc1ccc(Cl)cc1`, with 38.7% (inactive).

For the origin of these results see PubChem BioAssay AID602393 (Broad Institute, 2012).
